Out of some 190,000 compounds screened, about 1,300 (0.68%) were called active. For the sample, actives were picked, then their nearest neighbours and some compounds at random. A number with no mark means an inactive call. Rule as the data show it: active = inhibition above about 50%; inactive = the rest.

The target of the assay is Mannose-6-phosphate isomerase (Homo sapiens) (UniProt P34949). The assay is described as follows: MPI inhibition at elevated mannose 6-phosphate – biochemical, fluorescence intensity, high mannose 6-phosphate, primary screen (AID 1220). Particulars: recombinant PMI enzyme, coupled fluorescence intensity; at 20 µM; active compounds read high.
Chain of Mannose-6-phosphate isomerase (Homo sapiens) (P34949 whole entry, looked up): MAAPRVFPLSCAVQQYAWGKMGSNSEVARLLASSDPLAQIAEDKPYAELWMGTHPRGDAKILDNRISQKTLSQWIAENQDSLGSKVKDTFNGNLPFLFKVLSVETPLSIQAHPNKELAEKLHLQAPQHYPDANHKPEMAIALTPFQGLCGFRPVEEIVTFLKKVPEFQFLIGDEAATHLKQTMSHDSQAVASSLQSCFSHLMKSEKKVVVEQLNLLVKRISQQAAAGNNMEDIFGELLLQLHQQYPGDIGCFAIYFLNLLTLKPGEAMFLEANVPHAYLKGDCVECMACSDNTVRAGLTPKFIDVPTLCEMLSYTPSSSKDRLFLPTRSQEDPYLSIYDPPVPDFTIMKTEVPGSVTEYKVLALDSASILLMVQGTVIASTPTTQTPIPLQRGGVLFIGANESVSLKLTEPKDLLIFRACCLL
As a reminder, the inhibition is the change of the read-out against control, counted positive when it falls. Turning to `O=C(CN1CCSCC1)N/N=C/c1ccc(F)c(F)c1`, the inhibition is -7.6%. The figure for `O=[N+]([O-])c1cccnc1NCc1cccs1` is 3.1%. In the case of `CCNc1ccc2noc3c2c1C(=O)c1ccccc1-3`, the inhibition was 46%. On to `O=C(COC(=O)c1c2ccccc2cc2ccccc12)Nc1ncc(C(F)(F)F)cc1Cl`, for which the inhibition was 2.9%. The result for `C=C1C(=O)[C@@]23[C@H](O)C[C@@H]4C(C)(C)CC[C@H](O)[C@@]4(C)[C@@H]2CC[C@@H]1[C@H]3O` reads 3.9%. For the compound `CCNC(=O)Nc1ccccc1C(=O)OC`, the inhibition was -5.5%. For `Cc1c(Cl)cccc1NC(=S)Nc1ccccn1`, the inhibition is 3.2%.

As for `COc1ccccc1N1CCN(C(=O)c2ccc3c(Cl)c4c(nc3c2)CCCC4)CC1`, the inhibition was 14.1%. As to `COc1ccc(NC(=O)CSc2nc3c(c(=O)n2-c2ccccc2)SCC3)c(OC)c1`, the inhibition was 2.7%.

In the case of `CCCCn1c2nc3ccccc3nc2c2c(=O)n(CCC)cnc21`, the inhibition is 7.3%.

Consider `Cc1ccc(C)c(N2CCN(C(=S)Nc3ccc4nc(N5CCOCC5)cc(C)c4c3)CC2)c1`, for which the inhibition is 58.5% (active). `CC1(C)Cc2c(sc3nc(-c4cc5ccccc5o4)n(N)c(=O)c23)CO1`: the inhibition was 7%.

`NC(=O)C1CCN(C(=O)c2cc3n(n2)C(C(F)(F)F)CC(c2ccco2)N3)CC1` (stereo not given): the inhibition was 0.3%. Consider `CCN(CC)c1ccc(N2C(=O)c3ccccc3C2=O)cc1`, for which the inhibition is 4.2%. Consider `Nc1nn2c(-c3ccccc3)cc(=O)[nH]c2c1N=Nc1ccc(O)cc1`, for which the inhibition is 55.4% (active).

Consider `Cc1nc2c3cc(F)ccc3n(Cc3ccc(F)cc3)c2s1`, for which the inhibition is 53.2% (active). On to `CCOc1ccc(N(C(=O)C2CCCO2)C2C=CS(=O)(=O)C2)cc1` (stereo not given), for which the inhibition was -4.8%. With `COc1cc(/C=C/C(=O)Nc2cc(S(=O)(=O)N3CCOCC3)ccc2N2CCCC2)cc(OC)c1OC`, the inhibition was 19.5%.

On to `O=C(O)c1ccc(NS(=O)(=O)c2ccc3c(c2)C(=O)c2ccccc2C3=O)cc1`, for which the inhibition was 2.7%.

`CCOc1cc(N2CCOCC2)c(OCC)cc1NC(=O)c1nc2nc(C)cc(C)n2n1`: the inhibition was 14.6%. Consider `COc1cccc(NC(=O)NC2(C(F)(F)F)Oc3ccccc3O2)c1`, for which the inhibition was 48.7%. Regarding `CCOC(=O)Cc1csc(SCC(=O)NC(C)C23CC4CC(CC(C4)C2)C3)n1` (stereo not given), the inhibition was 51% (active). The result for `Cc1ccn2cc(C(=O)Nc3nnc(C)s3)nc2c1` reads 51.4% (active); that for `CCCCc1cc(=O)oc2cc(O)cc(O)c12`, 64% (active). Take `CCCCN(C(=O)NC(=O)Nc1cccc(C)c1C)S(C)(=O)=O`: the inhibition was -3.7%. For `CC(CCn1cccn1)NC(=O)c1cc(COc2ccc(F)cc2F)on1` (stereo not given), the inhibition is 7.7%. As to `COc1ccc(N2CC(O)=C(c3nc(-c4ccc(F)cc4)cs3)C2=N)cc1Cl`, the inhibition is -5.1%. In the case of `O=C(/C=C\c1ccccc1)Oc1cccc2cccnc12`, the inhibition is 51.9% (active). With `CON1C(=O)C(=O)N(OC)C(C)(C)C1(C)C`, the inhibition was 44.6%.

In the case of `Cc1cc(NC(=O)COC(=O)c2ccco2)no1`, the inhibition is -0.8%. For the compound `CCOC(=O)C1=C(C)OC(N)=C(C#N)C1c1ccc(C)o1` (stereo not given), the inhibition is -3.7%.

Take `O=C(CCCN1C(=O)c2ccccc2C1=O)Nc1c2c(nc3c1CCC3)CCC2`: the inhibition was -20.1%. The figure for `COC(=O)C1=C(C)NC(C)=C(C(=O)OC)C1c1ccccc1[N+](=O)[O-]` is 79.4% (active). Turning to `Cc1cccc2cc(C3CC(c4cccs4)=NN3C(=O)CCC(=O)O)c(Cl)nc12` (stereo not given), the inhibition is 8.9%. Regarding `CCOC(=O)c1c(/N=C/c2cc(C)ccc2O)sc2c1CCN(C)C2`, the inhibition was -5.7%. For `Clc1cccc(-c2nnc3sc(-c4ccc5c(c4)OCO5)nn23)c1`, the inhibition was 6%. `COc1ccc(C(NC(C)=O)c2cc(Cl)c3cccnc3c2O)cc1OC` (stereo not given): the inhibition is 55.7% (active). The figure for `Cc1ccc(C2C(C#N)=C(N)Oc3c2c(=O)n(C)c(=O)n3C)cc1` (stereo not given) is -24.8%; for `Cc1nc2ccc(NC(=S)NC3CC3)cc2nc1C` it is 46.4%; for `NS(=O)(=O)c1cccc(NC(=O)CN2CCN(Cc3ccc4c(c3)OCO4)CC2)c1` it is 10%.

For the compound `O=C(Oc1cccc2cccnc12)c1ccc2c(c1)OCCO2`, the inhibition was 29.5%. For `Nc1ccc2nc(N3CCOCC3)sc2c1`, the inhibition was 59.7% (active). Turning to `CC1CC2(CCCCC2)Nc2c1ccc1ccccc21` (stereo not given), the inhibition was -36.7%.

Consider `Cc1ccc(C)c(S(=O)(=O)N2CCN(Cc3ccc(O)c4ncccc34)CC2)c1`, for which the inhibition is 19.7%.

For the compound `COc1ccc(/C=N/S(=O)(=O)CCc2ccccc2)c(OC)c1`, the inhibition was 7.5%. `COc1ccccc1-n1c(CNC(=O)c2cccc([N+](=O)[O-])c2C)n[nH]c1=S`: the inhibition was -7.8%. Take `c1ccc(CCn2nnnc2C(c2cccnc2)N2CCN(c3nc4ccccc4s3)CC2)cc1` (stereo not given): the inhibition was 15.2%. Turning to `Cc1cc(C)nc(SCc2ccc(C(=O)N/N=C/c3ccccc3C(=O)O)cc2)n1`, the inhibition is -6.2%. The result for `COc1cccc2c(=O)cc(C)n(CC(=O)Nc3ccccc3C)c12` reads -2.8%; that for `CN(C)/C=C1/Oc2c(ccc3ccccc23)C1=O`, 59.2% (active). Turning to `O=C(Nc1cccc2cccnc12)c1cccc2ccccc12`, the inhibition was -6.9%.

As to `O=C(CNCCC1=CCCCC1)Nc1ccccc1N1CCCCC1`, the inhibition is -0.7%. As to `COc1ccc(-n2c(SCC(=O)Nc3nccs3)nc3c(c2=O)SCC3)cc1`, the inhibition is 11.9%. For `CC1OC(Nc2ccc(N=Nc3ccccc3)cc2)C(O)C(O)C1O` (stereo not given), the inhibition is 8.3%. Regarding `Cn1nnc2cc(C(=O)N3CCCCCC3)ccc21`, the inhibition was 0.1%. As to `CC1CCC2(CC1)NC(=O)N(NC(=O)CCl)C2=O` (stereo not given), the inhibition is -10.3%.

Take `Cc1cccc(N=C2NN=C(c3c(C)[nH]c4ccccc34)CS2)c1`: the inhibition is -7%. The figure for `CCOC(=O)Nc1cc(OC)c(OC)cc1Cc1nccc2cc(OC)c(OC)cc12` is -1.9%; for `CN1CCN(CC(=O)Nc2ccccc2[N+](=O)[O-])CC1` it is -2.9%. In the case of `CCOc1cc(NC(=S)Nc2ccccc2)c(OCC)cc1NC(=O)c1ccc(OC)cc1`, the inhibition is 56.8% (active).

`COC(=O)c1ccc(NC(=O)Nc2ccccc2F)cc1`: the inhibition was 11%. The figure for `COc1ccc2c(c1)-c1nc(NC(=O)c3ccco3)sc1CC2` is 32.9%. For `COc1cccc(CN2CCNC(=O)C2CC(=O)NCCn2cccn2)c1OC` (stereo not given), the inhibition is 16.7%.

For the compound `Cc1nnc(Sc2cc(NCCCO)c([N+](=O)[O-])c3nonc23)s1`, the inhibition was 39.9%. With `COc1ccc(/C=C2/CCc3ccccc3C2=O)cc1OC`, the inhibition is 29.2%. Regarding `CCC(=O)Nc1cccc(NC(=O)CSc2nnc(-c3ccc(NS(C)(=O)=O)cc3)n2CC)c1`, the inhibition is -2.3%. Turning to `Cc1cc(N2CCCC2=O)c(N)cc1N`, the inhibition is 4.5%. Regarding `COc1cccc(NC(=O)C2CCCCC2)c1`, the inhibition was 5.6%. `Cc1ccc(NC2c3ncccc3C(=O)N2c2ccccc2C)cc1C` (stereo not given): the inhibition is -17.7%. The figure for `C/C(=N\NC(=O)Cn1c(-c2ccccn2)nc2ccccc21)c1cccc(O)c1` is -16.2%; for `CN(C)Cc1c(O)ccc2c3c(c(=O)oc12)CCCCC3` it is -2.7%; for `CC(C)=CC(=O)N1CCCc2ccccc21` it is 10.1%. For the compound `COCCn1c(Br)nc2c1c(=O)n(C)c(=O)n2C`, the inhibition is 0.3%.

For the compound `Cc1ccc(NC(=S)Nc2ccc3cn[nH]c3c2)cc1`, the inhibition was 57.8% (active). On to `CSc1nc2ccccc2n1CC(=O)Nc1cc(C(F)(F)F)ccc1N1CCOCC1`, for which the inhibition was -1.6%. Regarding `Cc1c(NC(=O)CN2c3cccc4cccc(c34)S2(=O)=O)c(=O)n(-c2ccccc2)n1C`, the inhibition was 5%. Turning to `O=C1ON=C(c2ccccc2)/C1=C/c1ccc(-c2ccccc2[N+](=O)[O-])o1`, the inhibition is -11%. With `CCOC(=O)/C(N=Nc1ccc(C(=O)O)cc1[N+](=O)[O-])=C(\C)O`, the inhibition was -1.9%.

For the compound `Cc1ccc(S(=O)(=O)N(C)C)cc1NC(=O)COC(=O)c1n[nH]c(=O)c2ccccc12`, the inhibition was -8%. For `COc1ccc(-c2nc(NC(=O)Cn3c(=O)oc4ccccc43)sc2C)cc1`, the inhibition is 16.1%. Turning to `COc1ccc(NC(C)=O)cc1NC(C)c1nc2sc(C)c(C)c2c(=O)[nH]1` (stereo not given), the inhibition is 66.6% (active). Regarding `O=C(Oc1c(CN2CCOCC2)cc(Cl)c2cccnc12)c1ccccc1Cl`, the inhibition is 57.1% (active). Regarding `O=C(CCNc1ccc(Cc2ccncc2)cc1)c1cccc([N+](=O)[O-])c1`, the inhibition is 47.7%. Turning to `COc1ccc2[nH]c3c(=O)n(Cc4ccc(C(=O)NCC5CCCO5)cc4)c(=S)[nH]c3c2c1` (stereo not given), the inhibition was 3.5%. In the case of `Cc1ccn2c(=O)cc(C)nc2c1`, the inhibition was 9%. The result for `COc1cc(/C=C(\C#N)c2nc3ccccc3s2)ccc1OCC(=O)Nc1ccccc1` reads -0.3%; that for `CCOc1ccccc1N1CSC2=C(C#N)C(c3c(OC)ccc4ccccc34)CC(=O)N2C1` (stereo not given), 67.1% (active); that for `CCOC(=O)c1c(C)oc2ccc(O)c(CN3CCCCC3)c12`, 6.2%. For the compound `CCCC(=O)c1ccc(N2CCN(S(=O)(=O)c3ccccc3)CC2)c(F)c1`, the inhibition was 9.7%.

In the case of `COc1ccc(C(=O)/C=C/c2cc(OC)c(O)c(OC)c2)c(F)c1`, the inhibition is 62.9% (active).

The record behind these values is PubChem BioAssay AID1220 (Sanford-Burnham Center for Chemical Genomics, 2008).
